From the supplement of paper PMC11732987, “Enantioselective OTUD7B fragment discovery through chemoproteomics screening and high-throughput optimisation” (Communications Chemistry, 2025)

What was measured:
Assay in all cases: log2 ratio of Biotin-Ahx-Ub-VS probe labelling (fragment/DMSO); higher = less target engagement (more negative = stronger competition), active = hit call of the paper (q ≤ 0.05, log2 ratio ≤ -1)
Conditions in all cases: compound concentration: 200 uM; treatment time: 3 h
USP19 = biological target: T1, USP19 (UniProt O94966)
T1 sequence (whole entry): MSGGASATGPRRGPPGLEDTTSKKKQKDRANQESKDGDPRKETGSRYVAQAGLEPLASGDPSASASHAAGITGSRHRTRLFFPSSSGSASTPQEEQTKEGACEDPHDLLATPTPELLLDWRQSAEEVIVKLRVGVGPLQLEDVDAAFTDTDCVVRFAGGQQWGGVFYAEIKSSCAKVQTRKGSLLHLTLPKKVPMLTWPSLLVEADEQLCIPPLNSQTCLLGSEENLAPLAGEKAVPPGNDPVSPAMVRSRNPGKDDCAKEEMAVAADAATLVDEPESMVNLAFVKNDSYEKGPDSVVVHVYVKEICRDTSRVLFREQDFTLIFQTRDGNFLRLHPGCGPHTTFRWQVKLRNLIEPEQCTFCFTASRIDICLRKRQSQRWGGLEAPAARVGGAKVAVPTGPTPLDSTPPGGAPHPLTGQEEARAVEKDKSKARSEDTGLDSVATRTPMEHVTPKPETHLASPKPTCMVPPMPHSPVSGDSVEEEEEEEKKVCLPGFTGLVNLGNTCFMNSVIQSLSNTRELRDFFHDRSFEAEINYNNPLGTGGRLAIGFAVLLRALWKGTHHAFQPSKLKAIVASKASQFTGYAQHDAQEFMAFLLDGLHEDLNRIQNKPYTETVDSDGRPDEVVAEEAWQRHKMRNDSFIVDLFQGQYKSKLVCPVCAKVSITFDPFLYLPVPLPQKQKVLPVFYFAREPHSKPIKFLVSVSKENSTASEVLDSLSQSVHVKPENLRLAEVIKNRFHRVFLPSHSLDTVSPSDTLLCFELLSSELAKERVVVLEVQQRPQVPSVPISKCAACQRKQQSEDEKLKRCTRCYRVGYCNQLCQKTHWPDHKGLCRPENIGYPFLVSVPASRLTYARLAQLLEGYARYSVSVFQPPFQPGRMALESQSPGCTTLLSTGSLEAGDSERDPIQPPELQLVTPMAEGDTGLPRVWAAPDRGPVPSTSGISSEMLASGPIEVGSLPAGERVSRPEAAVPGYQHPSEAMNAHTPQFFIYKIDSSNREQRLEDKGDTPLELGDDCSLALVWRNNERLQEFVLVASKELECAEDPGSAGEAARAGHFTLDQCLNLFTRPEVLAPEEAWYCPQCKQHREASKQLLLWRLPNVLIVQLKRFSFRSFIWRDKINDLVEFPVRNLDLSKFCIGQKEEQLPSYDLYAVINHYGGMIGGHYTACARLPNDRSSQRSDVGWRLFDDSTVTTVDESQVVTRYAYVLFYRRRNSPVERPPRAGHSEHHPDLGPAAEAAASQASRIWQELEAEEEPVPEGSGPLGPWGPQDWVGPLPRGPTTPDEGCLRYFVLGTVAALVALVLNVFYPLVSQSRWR
In short: (§1)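 Average log2 ratios of fragment over vehicle were obtained by unpaired t-test from global-median-normalised Spectronaut label-free quantities. Proteins with ≥2 unique peptides were included. HEK293T lysate (495 µg per sample) was treated in triplicate with fragment at 200 µM or vehicle for 3 h, then with Biotin-Ahx-Ub-VS at 0.5 µM final for 1 h, and labelled DUBs were NeutrAvidin-enriched and run by diaPASEF LC-MS/MS.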

USP24 = USP24 (UniProt Q9UPU5)
In short: as §1

USP25 = biological target: T2, USP25 (UniProt Q9UHP3)
T2 sequence (whole entry): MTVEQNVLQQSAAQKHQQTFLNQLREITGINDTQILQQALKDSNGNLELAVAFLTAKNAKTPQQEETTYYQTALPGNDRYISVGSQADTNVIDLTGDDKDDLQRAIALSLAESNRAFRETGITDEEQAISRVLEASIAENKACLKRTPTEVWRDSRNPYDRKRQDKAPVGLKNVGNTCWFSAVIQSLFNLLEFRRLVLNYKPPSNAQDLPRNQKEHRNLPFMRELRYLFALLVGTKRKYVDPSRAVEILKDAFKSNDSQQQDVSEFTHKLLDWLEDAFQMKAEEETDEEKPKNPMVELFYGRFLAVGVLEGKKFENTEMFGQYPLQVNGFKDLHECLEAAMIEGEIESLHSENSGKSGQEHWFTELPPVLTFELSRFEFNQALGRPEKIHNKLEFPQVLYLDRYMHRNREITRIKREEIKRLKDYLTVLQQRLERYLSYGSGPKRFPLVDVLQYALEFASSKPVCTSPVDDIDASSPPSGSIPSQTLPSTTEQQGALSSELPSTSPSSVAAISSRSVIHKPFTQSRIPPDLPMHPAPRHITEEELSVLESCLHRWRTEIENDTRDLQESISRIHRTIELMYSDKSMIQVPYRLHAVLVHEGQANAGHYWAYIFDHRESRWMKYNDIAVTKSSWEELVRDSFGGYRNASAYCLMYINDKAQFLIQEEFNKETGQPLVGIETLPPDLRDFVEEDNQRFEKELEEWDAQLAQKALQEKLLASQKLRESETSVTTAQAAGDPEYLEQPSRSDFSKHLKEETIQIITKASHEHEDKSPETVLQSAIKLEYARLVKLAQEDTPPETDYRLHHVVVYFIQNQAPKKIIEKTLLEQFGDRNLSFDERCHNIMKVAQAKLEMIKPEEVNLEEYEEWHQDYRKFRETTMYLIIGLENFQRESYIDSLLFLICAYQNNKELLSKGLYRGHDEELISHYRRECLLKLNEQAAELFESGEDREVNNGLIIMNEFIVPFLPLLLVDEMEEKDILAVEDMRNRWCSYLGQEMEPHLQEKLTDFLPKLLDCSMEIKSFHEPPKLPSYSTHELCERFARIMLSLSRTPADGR
In short: as §1

USP28 = biological target: T3, USP28 (UniProt Q96RU2)
T3 sequence (whole entry): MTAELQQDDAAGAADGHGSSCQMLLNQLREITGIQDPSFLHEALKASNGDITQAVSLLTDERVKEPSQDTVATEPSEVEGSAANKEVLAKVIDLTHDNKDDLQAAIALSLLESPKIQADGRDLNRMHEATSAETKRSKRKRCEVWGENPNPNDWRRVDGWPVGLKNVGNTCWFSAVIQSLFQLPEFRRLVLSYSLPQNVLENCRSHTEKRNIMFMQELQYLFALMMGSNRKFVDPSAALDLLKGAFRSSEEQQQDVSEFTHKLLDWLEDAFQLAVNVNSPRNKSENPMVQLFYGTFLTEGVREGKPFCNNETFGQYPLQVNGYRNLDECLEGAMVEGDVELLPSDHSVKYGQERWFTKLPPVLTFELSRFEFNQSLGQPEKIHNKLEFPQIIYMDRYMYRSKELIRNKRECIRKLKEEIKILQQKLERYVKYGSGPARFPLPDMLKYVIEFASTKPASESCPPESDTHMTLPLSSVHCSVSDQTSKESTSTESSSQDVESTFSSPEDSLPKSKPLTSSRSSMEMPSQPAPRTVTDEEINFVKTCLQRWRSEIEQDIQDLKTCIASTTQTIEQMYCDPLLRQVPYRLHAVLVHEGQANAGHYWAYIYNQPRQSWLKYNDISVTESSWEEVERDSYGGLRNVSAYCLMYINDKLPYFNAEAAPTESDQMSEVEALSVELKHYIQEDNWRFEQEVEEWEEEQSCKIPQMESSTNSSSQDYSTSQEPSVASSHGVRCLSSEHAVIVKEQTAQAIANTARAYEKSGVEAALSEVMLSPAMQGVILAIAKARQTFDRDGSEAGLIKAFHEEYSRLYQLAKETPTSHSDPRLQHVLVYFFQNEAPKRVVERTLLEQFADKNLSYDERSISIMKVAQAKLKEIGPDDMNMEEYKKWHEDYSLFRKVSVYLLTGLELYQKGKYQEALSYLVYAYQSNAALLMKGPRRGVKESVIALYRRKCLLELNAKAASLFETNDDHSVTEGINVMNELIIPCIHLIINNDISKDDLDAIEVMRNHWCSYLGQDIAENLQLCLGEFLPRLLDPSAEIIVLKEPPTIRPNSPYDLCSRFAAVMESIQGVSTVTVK
In short: as §1

Measured: log2 ratio of Biotin-Ahx-Ub-VS probe labelling

Sequence of USP24 (Q9UPU5 whole entry): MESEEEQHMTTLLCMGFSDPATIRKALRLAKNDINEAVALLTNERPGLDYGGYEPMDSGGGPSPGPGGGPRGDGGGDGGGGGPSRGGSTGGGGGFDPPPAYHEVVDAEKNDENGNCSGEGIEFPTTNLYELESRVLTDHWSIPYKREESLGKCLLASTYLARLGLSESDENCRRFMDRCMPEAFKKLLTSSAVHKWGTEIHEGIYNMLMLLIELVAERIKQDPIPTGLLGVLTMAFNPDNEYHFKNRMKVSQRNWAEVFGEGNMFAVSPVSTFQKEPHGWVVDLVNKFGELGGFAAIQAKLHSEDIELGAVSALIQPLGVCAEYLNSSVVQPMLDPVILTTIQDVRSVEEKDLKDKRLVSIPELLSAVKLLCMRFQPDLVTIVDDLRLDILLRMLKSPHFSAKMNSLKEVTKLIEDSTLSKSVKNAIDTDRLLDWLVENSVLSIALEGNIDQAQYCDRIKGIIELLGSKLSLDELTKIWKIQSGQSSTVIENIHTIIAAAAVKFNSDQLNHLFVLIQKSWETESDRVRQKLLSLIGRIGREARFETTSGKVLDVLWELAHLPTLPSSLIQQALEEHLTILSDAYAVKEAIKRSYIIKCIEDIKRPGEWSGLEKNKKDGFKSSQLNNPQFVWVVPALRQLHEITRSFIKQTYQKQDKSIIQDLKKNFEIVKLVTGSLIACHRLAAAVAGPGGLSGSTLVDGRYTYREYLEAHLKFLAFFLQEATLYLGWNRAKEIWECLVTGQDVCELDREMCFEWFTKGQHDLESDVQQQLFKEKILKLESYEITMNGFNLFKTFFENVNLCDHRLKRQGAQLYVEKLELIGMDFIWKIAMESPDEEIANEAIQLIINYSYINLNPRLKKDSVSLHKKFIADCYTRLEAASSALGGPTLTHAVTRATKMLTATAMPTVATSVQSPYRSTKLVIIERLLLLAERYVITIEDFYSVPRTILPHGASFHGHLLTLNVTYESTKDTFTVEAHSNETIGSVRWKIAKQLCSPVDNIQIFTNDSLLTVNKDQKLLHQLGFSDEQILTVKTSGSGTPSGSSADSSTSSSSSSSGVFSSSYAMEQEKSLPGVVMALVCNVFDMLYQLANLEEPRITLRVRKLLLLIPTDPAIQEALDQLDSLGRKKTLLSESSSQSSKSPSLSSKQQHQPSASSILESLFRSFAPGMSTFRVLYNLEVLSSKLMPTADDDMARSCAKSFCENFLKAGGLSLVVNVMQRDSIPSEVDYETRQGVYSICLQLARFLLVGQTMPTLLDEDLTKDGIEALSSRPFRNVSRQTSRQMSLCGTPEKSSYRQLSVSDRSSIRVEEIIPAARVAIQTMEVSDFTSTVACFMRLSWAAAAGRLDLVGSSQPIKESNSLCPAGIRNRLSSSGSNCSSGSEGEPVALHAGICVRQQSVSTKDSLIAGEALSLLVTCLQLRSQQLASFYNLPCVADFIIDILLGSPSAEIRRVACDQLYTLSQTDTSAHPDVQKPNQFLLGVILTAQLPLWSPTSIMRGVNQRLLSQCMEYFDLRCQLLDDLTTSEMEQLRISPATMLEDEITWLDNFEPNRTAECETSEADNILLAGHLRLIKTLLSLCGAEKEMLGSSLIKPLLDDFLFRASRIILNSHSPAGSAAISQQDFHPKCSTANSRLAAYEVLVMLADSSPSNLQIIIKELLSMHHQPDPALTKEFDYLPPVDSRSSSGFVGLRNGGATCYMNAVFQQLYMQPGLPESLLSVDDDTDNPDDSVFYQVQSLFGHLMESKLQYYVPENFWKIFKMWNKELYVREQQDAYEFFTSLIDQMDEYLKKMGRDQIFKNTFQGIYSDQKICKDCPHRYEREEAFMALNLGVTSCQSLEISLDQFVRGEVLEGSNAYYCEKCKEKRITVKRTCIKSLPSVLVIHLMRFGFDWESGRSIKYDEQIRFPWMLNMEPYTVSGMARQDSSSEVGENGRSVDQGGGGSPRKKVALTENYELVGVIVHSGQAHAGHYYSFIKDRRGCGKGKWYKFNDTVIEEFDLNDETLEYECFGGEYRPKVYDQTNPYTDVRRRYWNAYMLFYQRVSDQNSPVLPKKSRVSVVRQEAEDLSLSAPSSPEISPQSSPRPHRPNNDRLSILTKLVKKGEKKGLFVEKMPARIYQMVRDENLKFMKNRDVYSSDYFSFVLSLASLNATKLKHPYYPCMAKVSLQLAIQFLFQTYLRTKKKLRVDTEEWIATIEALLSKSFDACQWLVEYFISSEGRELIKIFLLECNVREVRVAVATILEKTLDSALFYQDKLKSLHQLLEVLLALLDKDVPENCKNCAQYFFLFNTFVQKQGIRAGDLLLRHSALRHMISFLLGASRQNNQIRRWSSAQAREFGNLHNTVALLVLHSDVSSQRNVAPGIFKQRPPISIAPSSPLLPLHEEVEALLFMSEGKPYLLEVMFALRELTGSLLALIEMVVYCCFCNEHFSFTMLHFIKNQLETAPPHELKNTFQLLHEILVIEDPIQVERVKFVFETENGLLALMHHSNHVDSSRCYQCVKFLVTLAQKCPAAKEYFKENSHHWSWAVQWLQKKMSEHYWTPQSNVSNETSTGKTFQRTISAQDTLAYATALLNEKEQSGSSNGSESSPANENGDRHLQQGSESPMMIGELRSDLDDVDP

NC(=O)C1CCCCN1C(=O)CCl (centres undefined)
inactive: USP19 -0.231 | USP24 -0.241 | USP25 -0.267 | USP28 -0.652
